Peg3 prom inh: reduces Peg3 promoter-driven luciferase expression in HeLa; HeLa PEG-Prom luciferase reporter, luminescence, overnight; inhibition, % at 20 µM; actives 1.7% (n = 360,000);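 active = inhibition of at least 50% at 20 µM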
CF NFkB inh: blocks PAF-induced NF-kB reporter in cystic fibrosis cells. actives 0.86% (n = 360,000). inhibition, % at 5 µM. KKLEB NF-kB-GFP reporter, GFP fluorescence overnight. AID 588850;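 active = at least 50% inhibition at 5 µM, scaled per plate between neutral and stimulator controls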;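 note: PAF is a Pseudomonas aeruginosa culture filtrate used as stimulus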
TROY NFkB inh: blocks TROY-dependent signaling in reporter cells | inhibition, % at 10 µM | AID 1347056 | Q293 LMP1-TROYcd NF-kB luciferase reporter, 4 h | actives 0.98% (n = 360,000);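 active = compounds whose plate-normalised and pattern-corrected inhibition of the luciferase reporter signal at the single screening dose is 50% or more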
KKLEB tox: counter-screen for CF NF-kB inhibitors: cytotoxicity; AID 602141; activity change (cytotoxicity), % at 5 µM; KKLEB CF airway cells viability, ATPlite luminescence, overnight; active compounds read low; cells stimulated with P. aeruginosa culture filtrate; actives 0.36% (n = 360,000);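 active = corrected activity change at or below -50% at 5 µM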
TWEAK Fn14 block: inhibitors of TWEAK-Fn14 interaction signaling; actives 2% (n = 360,000); TWEAK-stimulated Fn14 reporter cells, luciferase luminescence, 8 h; inhibition, % at 10 µM; in the data active = inhibition above about 50%
HIF-2a inh: inhibitors of HIF-2a. actives 0.72% (n = 360,000). inhibition, % at 18.8 µM. 786-0 RCC cells HIF-2a reporter, luciferase luminescence, overnight;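 active = inhibition of the luminescence signal of 40% or more relative to plate controls, in a single-dose primary screen at 18.75 µM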
Hits are given with their value; n = inactive; x = not tested or not shown. Compounds with a hit are over-represented: about 4% of the library has one in this group of screens.

SMILES	Peg3 prom inh	CF NFkB inh	TROY NFkB inh	KKLEB tox	TWEAK Fn14 block	HIF-2a inh
Nc1ccc2c(c1)C(=NO)c1cc([N+](=O)[O-])ccc1-2	n	n	n	n	n	n
Cc1nnc(NCc2n[nH]c(=O)c3ccccc23)c2ccccc12	106.4	n	n	n	n	n
c1ccc2c(c1)CCN(c1nc3cc4c(cc3s1)OCO4)C2	n	n	n	n	58	n
CCN(CC)C(=O)[C@H]1C[C@H](CC(=O)NCc2cccc(C(F)(F)F)c2)C(=O)N2CCc3c([nH]c4cc(-c5ccco5)ccc34)[C@]12C	85	n	n	n	n	n
Nc1c(C(=O)OCC2CCCO2)c2nc3ccccc3nc2n1C1CCCC1 (centres undefined)	n	n	60	n	n	n
COc1cccc(/C=N/NC(=O)c2nnn(-c3nonc3N)c2CN(C)C2CCCCC2)c1	n	n	n	n	n	n
Cc1noc(C)c1CSc1nc2ccccc2nc1NS(=O)(=O)c1ccc(Cl)cc1	n	n	57.4	n	n	n
O=C(O)c1c2c(nc3ccccc13)/C(=C/c1ccc(OC(F)F)cc1)CCC2	n	n	n	n	n	n
Oc1ccc(C[C@H]2CN([C@@H](Cc3ccccc3)CN3CCCC3CN3C(=S)NC[C@@H]3Cc3ccccc3)C(=S)N2CCc2ccccc2)cc1 (some centres undefined)	x	x	n	x	n	n
O=C(C(=O)N1CCC(Cc2ccccc2)CC1)c1cccs1	x	x	x	x	x	n
COc1cc(Nc2nc(-c3ccccc3)c3cc(C)ccc3n2)cc(OC)c1OC	n	n	n	n	69	n
C#Cc1ccccc1OCCCN1CCC(C(O)(c2ccccc2)c2ccccc2)CC1	x	x	n	x	n	n
CC(=O)c1ccccc1OCC(O)CN1CCN(CCN2C(=O)c3cccc4cccc(c34)C2=O)CC1 (centres undefined)	n	n	n	n	n	n
COCC(C)n1c(SC(C)C(=O)NC2CCCCC2C)nc2ccccc2c1=O (centres undefined)	n	n	n	n	n	n
CC(=O)Nc1cccc(Oc2ccc3c(c2)C(=O)N(CCC(=O)O)C3=O)c1	n	n	x	n	88	n
CC1=NN(c2nc(-c3ccc(C)cc3)cs2)C(=O)C1N=Nc1cccc(O)c1 (centres undefined)	n	n	n	n	50	n
CCOC(=O)c1ccc(NC(=O)c2nc[nH]c2C(=O)NCCCCNC(=O)c2[nH]cnc2C(=O)Nc2ccc(C(=O)OCC)cc2)cc1	97	n	n	n	n	n
COc1ccc(CNc2nc(S(=O)(=O)c3ccccc3)c(Cl)s2)cc1OC	n	n	n	n	69.9	n
COc1cc(NC(=O)COc2ccc(-n3cnnn3)cc2)c(OC)cc1Cl	59	n	n	n	n	n
COc1ccc(CCNC(=O)Nc2nc(C(N)Cc3ccccc3)cs2)cc1OC (centres undefined)	n	n	n	n	n	n
C[C@H](CO)N1C[C@H](C)[C@@H](CN(C)S(=O)(=O)c2cn(C)cn2)Oc2ncc(Br)cc2C1=O	n	n	n	n	n	n
COc1cc(/C=C/C(=O)OCC(=O)NC(C)c2ccccc2)cc(OC)c1OC (centres undefined)	n	n	n	n	57	n
Cc1ccc(NC(=O)c2cnn(-c3ccccc3)c2C)cc1C	n	n	63	n	85	n
COc1cc(/C=C/C(=O)OCC(=O)Nc2ccccc2Sc2ccc(Cl)cc2)ccc1O	n	n	52	n	n	n
O=C(O)CCN1CCc2ccccc2C1c1ccncc1 (centres undefined)	n	n	n	n	n	n
SMILES	Peg3 prom inh	CF NFkB inh	TROY NFkB inh	KKLEB tox	TWEAK Fn14 block	HIF-2a inh
Cn1ccc2c(/C=C/c3ccc(F)cc3)cc3c(c21)C1CCC3O1 (centres undefined)	n	n	n	n	n	n
Cc1nc2nc(-c3ccc(F)cc3)cn2nc1C	n	n	n	n	n	n
Cn1nc([N+](=O)[O-])nc1Sc1ccc(Cl)cc1	n	n	n	n	n	n
CC1=C(CC(=O)c2ccc(Cl)cc2)C(=O)c2ccccc2C1=O	n	65	70	n	72	n
O=C(COC(=O)/C=C/c1ccccc1[N+](=O)[O-])NNC(=O)c1ccc(F)cc1	n	n	n	n	n	n
CC1C=CC(C)C(C(=O)c2ccccc2)C1C(=O)c1ccccc1 (centres undefined)	n	n	n	n	n	n
CCCCC(=O)Nc1ccccc1C(=O)OCC(=O)c1ccc2c(c1)OCCO2	n	n	n	n	n	n
COc1ccc(-c2nc(-c3ccc(NC(=O)c4ccncc4)cc3)no2)cc1OC	99	n	67	n	94	n
COc1ccc(CCNC(=O)c2ccc(CSc3ccc(Cl)cc3)o2)cc1OC	x	x	n	x	68	n
CCCCN(C)CC(O)Cn1cc(/C=C/C(=O)c2ccc(C)cc2)c2ccccc21 (centres undefined)	100	n	n	n	n	n
O=C1c2ccccc2C(c2nnnn2Cc2ccccc2)N1Cc1cccc(F)c1 (centres undefined)	x	x	n	x	n	n
COc1ccc(NC(=O)N2CCCC2C(=O)NCc2cccs2)cc1 (centres undefined)	n	n	n	n	n	n
CCN(CC)c1ccc(S(=O)(=O)N2CCOCC2)cc1NC(=O)CSc1ccccc1	n	n	n	n	n	n
CCOC(=O)C1=C(N)N(c2ccccc2)C2=C(C(=O)CCC2)C1c1cccnc1 (centres undefined)	n	n	n	n	52.5	n
CCCCCOc1ccc(Br)cc1CSC(=N)N	104	n	n	n	n	n
CC(=O)c1c(C)[nH]c(C(=O)Nc2ccc(C)c(S(=O)(=O)Nc3ccc(C)cc3C)c2)c1C	n	n	58.4	n	n	n
Cc1ccc(S(=O)(=O)N2[C@@H](CCO)OC[C@H]2C(C)C)cc1	x	x	x	x	x	n
Cc1nc(-c2ccc(NC(=O)/C=C\C(=O)O)cc2)cs1	n	n	61	n	n	n
OCCN1CCN(c2ncnc3c2ncn3[C@H]2CN(Cc3cccs3)C[C@@H](CO)O2)CC1	n	n	n	n	n	n
Cc1ccc(NC(=O)Cn2c(=O)oc3ccccc32)c(C)c1	n	n	n	n	n	n
CCCOc1ccc(C2CC(=O)Nc3cc(OC)c(OC)cc32)cc1 (centres undefined)	n	n	n	n	n	n
COC(=O)c1ccc(-c2nc3cc(Cl)c(N)cc3s2)cc1	n	n	71	-53	87	n
COc1cccc(NC(=O)/C=C/c2ccco2)c1	n	n	n	n	n	n
CCOC(=O)c1cnc(Nc2nc3ccccc3o2)nc1CSc1nnc(C)s1	n	n	n	n	n	n
COc1ccc(OCC(=O)NC2CC(C)(C)NC(C)(C)C2)cc1	n	n	63	n	65	n
CCCCCCc1cc2cc(S(=O)(=O)c3ccc(C)cc3)c(=O)oc2cc1O	n	n	51	n	n	n
CNC[C@H]1Oc2ccc(NC(=O)Nc3ccccc3)cc2CC(=O)N([C@H](C)CO)C[C@H]1C	n	n	n	n	n	n
